Results from PubChem BioAssay (NCI).
About 79,000 compounds went through this panel and 15% of them were active in at least one assay; those are over-represented in the sample as a whole. No stated cut-off is given here; in the data, active means growth inhibition above about 70%; inactive means the rest.

Assays:
[1] = NCI Yeast Anticancer Drug Screen. Data for the rad50 strain (AID 155);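 further: 0% = growth of vehicle-only cultures of the same strain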; settings: S. cerevisiae rad50 strain growth inhibition, active compounds read high; at 50.0 µM unless noted
Procedure, shortened: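 Growth of the mutant yeast was measured after compound exposure and referenced to vehicle-treated cultures.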

[2] = NCI Yeast Anticancer Drug Screen. Data for the mec2-1 strain (AID 157); settings: S. cerevisiae mec2-1 strain, active compounds read high; at 50.0 µM unless noted
Procedure, shortened: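 Strain: mec2-1 (DNA repair/cell cycle alteration). Compound exposure, then growth measured; inhibition expressed relative to vehicle.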

[3] = NCI Yeast Anticancer Drug Screen. Data for the sgs1 mgt1 strain (AID 161);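 further: 0% = growth of cultures given vehicle only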; settings: S. cerevisiae sgs1 mgt1 strain, active compounds read high; at 50.0 µM unless noted
Procedure, shortened: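 Read-out: growth inhibition vs vehicle controls. Cells: mutant yeast strain deficient in DNA damage repair.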

[4] = NCI Yeast Anticancer Drug Screen. Data for the cln2 rad14 strain (AID 165);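 further: 0% = growth equal to vehicle treated cultures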; settings: S. cerevisiae cln2 rad14 strain, active compounds read high; at 50.0 µM unless noted
Procedure, shortened: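 Compounds are applied to the cln2 rad14 yeast strain, and growth is then compared with that of vehicle-treated cultures to give inhibition.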

[5] = NCI Yeast Anticancer Drug Screen. Data for the bub3 strain (AID 167); settings: S. cerevisiae bub3 mutant strain, active compounds read high; at 50.0 µM unless noted
Procedure, shortened: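 Whole-cell yeast assay. The mutant strain was incubated with compounds, and growth inhibition was determined by comparison with vehicle-treated cells.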

[6] = NCI Yeast Anticancer Drug Screen. Data for the mlh1 rad18 strain (AID 175); settings: S. cerevisiae mlh1 rad18 strain growth inhibition, active compounds read high; at 50.0 µM unless noted
Procedure, shortened: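 Read-out is yeast growth inhibition, calculated against vehicle-only controls. The compound was applied to a strain engineered with DNA damage repair alterations.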

Measured: growth inhibition

CCOC(=O)C(Cc1ccc(Cl)cc1)(NC(C)=O)C(=O)OCC
inactive: [1] -1.25% | [2] -13.6% | [3] -4.25% | [4] -23.9% | [5] 14.4% | [6] -10.4%

COc1ccc(C(=O)C(=O)c2ccccc2Cl)cc1
inactive: [1] 11.4% | [2] 14.9% | [3] 9.55% | [4] 13.3% | [5] 17.8% | [6] 10.9%

CCOC(=S)Nc1ccccc1[N+](=O)[O-]
inactive: [1] 8.05% | [2] -10.6% | [3] 0.05% | [4] -57.6% | [5] -23.6% | [6] -9.15%

Cc1ccc(C(=O)NNC(=O)c2ccc(C)cc2)cc1
inactive: [1] -10.5% | [2] -18.4% | [3] -11.1% | [4] 2.8% | [5] -10.9% | [6] -5.15%

O=[N+]([O-])c1ccc2c(c1)S(=O)c1ccccc1-2 (stereo not given)
inactive: [1] -18.1% | [2] -3.65% | [3] -12.4% | [4] 1% | [5] -37.8% | [6] -4.8%

CCC(=O)Nc1ccccc1Cl
inactive: [1] 3.6% | [2] -1.1% | [3] -15.4% | [4] -42.6% | [5] -1.95% | [6] 4.95%

O=C(CC1=Nc2nnc(-c3nnc4n3C(=O)C(CC(=O)c3cccnc3)=N4)n2C1=O)c1cccnc1
inactive: [1] -5% | [2] -8.55% | [3] -1.35% | [4] -19.2% | [5] -6.35% | [6] -12.7%

O=C(O)CCC1NCCCO1 (stereo not given)
inactive: [1] 1.85% | [2] 3% | [3] 3.7% | [4] -35.1% | [5] -4.15% | [6] 0.75%

O=C(O)C1CC1c1ccc2c(c1)OCO2 (stereo not given)
inactive: [1] -11.8% | [2] -10.4% | [3] 7.2% | [4] -34% | [5] -33.9% | [6] 1.35%

Cc1c(CCCl)c(N=P(c2ccccc2)(c2ccccc2)c2ccccc2)n2c(nc3ccccc32)c1C#N
inactive: [1] 29.1% | [2] -2.1% | [3] -7.75% | [4] 12.5% | [5] -5.05% | [6] 18.6%

CCOC(=O)CN(Cn1cncn1)Cn1cncn1
inactive: [1] 26% | [2] 5.55% | [3] 22.2% | [4] -30.2% | [5] -43.4% | [6] 10.8%

C#CCN(N=O)C(=O)NCCCCC(NC(=O)OCc1ccccc1)C(=O)OCc1ccccc1 (stereo not given)
inactive: [1] -6.65% | [2] -8.15% | [3] -26.6% | [4] -4.5% | [5] 10.3% | [6] -24.9%

COC(C(=O)Nc1ccc(C)cc1)(c1ccccc1)c1ccccc1
inactive: [1] 7.4% | [2] 7.45% | [3] -7.55% | [4] 0.65% | [5] 12.9% | [6] 23.8%

OC(c1ccccc1)c1ccc(C(O)c2ccccc2)cc1 (stereo not given)
inactive: [1] -14.2% | [2] -19.1% | [3] -8.85% | [4] 33.3% | [5] 5.5% | [6] -8.75%

O=C(O)CNOCN1C(=O)c2ccccc2C1=O
inactive: [1] 11.6% | [2] -1.25% | [3] 13.3% | [4] -21.6% | [5] -16% | [6] 14.4%

O=C(O)CCC(=O)CCC(=O)O
inactive: [1] 13.7% | [2] -8.85% | [3] 3.6% | [4] 2% | [5] -14.6% | [6] 7.2%

C=CC[N+]1(CCOC(=O)C(c2ccccc2)C2C=CCC2)CCCC1 (stereo not given)
inactive: [1] -17.1% | [2] 1.35% | [3] -6.9% | [4] -13.8% | [5] -13.9% | [6] -22.4%

COc1ccc(C2=C(c3ccccc3)C(=O)C3(c4ccccc4)CC23c2ccc(OC)cc2)cc1 (stereo not given)
inactive: [1] -1.25% | [2] 17.6% | [3] 15.5% | [4] 1.85% | [5] 1.15% | [6] 4.7%

C=C1c2nc3ccccc3n2C=C(c2ccccc2)N1c1ccc(OC)cc1
inactive: [1] -6.5% | [2] 15.3% | [3] -9.25% | [4] -5.85% | [5] 17.5% | [6] 7.05%

CC1([N+](=O)[O-])COC(Cc2ccccc2)OC1 (stereo not given)
inactive: [1] -7.7% | [2] -4% | [3] -16.9% | [4] -17.3% | [5] -18% | [6] -5%
